Experimental data published in PubChem BioAssay (Tox21).
Records with an inconclusive call do not appear. A call without a number means that no potency is given here. Unmarked numbers belong to inactive results. The source made the active and inactive calls. Unless noted, calls follow the shape of the dose curve; as a rule, active = well fitted curve in the direction sought with a large enough effect in the repeat runs; inconclusive = weak or mixed curves; inactive = no such curve, though single readings can be large; an effect the other way counts as inactive or inconclusive.

Key:
[1] = qHTS assay to identify small molecule agonists of the vitamin D receptor (VDR) signaling pathway - cell viability counter screen (AID 743224); also: series mostly up to about 63 µM; nearly all actives have a fitted effect of over 50% in size
Summary of the method: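 Counter screen run in the same wells as the VDR-bla reporter assay: CellTiter-Glo luminescence, 30 min at room temperature, after 16 h compound treatment at 37C of cells pre-plated for 4 h.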

[2] = qHTS assay to identify small molecule antagonists of the vitamin D receptor (VDR) signaling pathway - cell viability counter screen (AID 743225); also: nearly all actives have a fitted effect of over 50% in size
Summary of the method: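 Cells (VDR-UAS-bla HEK 293T) are plated, rested 4 h at 37C, dosed with compound and 3 nM final 1-alpha,25-dihydroxy vitamin D3, and incubated 16 h. Viability is taken from CellTiter-Glo luminescence in the reporter wells.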

[3] = qHTS assay to identify small molecule agonists of the NFkB signaling pathway (AID 1159509; active = well fitted curve in the direction sought with a large enough effect in the signal ratio in the repeat runs, not every such curve was filed as active; the % refers to the signal ratio; also: series mostly up to about 61 µM)
Summary of the method: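 Beta-lactamase reporter assay run in quantitative high-throughput format on an NF-kB-responsive ME-180 line, with 5 hr compound treatment and a FRET-based blue/green fluorescence readout.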

[4] = qHTS assay to identify small molecule agonists of the NFkB signaling pathway - cell viability counter screen (AID 1159515; calls by dose curve; also: series mostly up to about 61 µM; nearly all actives have a fitted effect of over 55% in size)
Summary of the method: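 Read by CellTiter-Glo luminescence (30 min, room temperature) in the wells also used for the beta-lactamase FRET read. ME-180 NFkB-bla cells at 2,000 per well were plated overnight, then exposed to compound for 5 hr at 37 C.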

[5] = qHTS assay to identify small molecule agonists of the endoplasmic reticulum stress response signaling pathway (AID 1159516; active = well fitted activation curve with a large enough effect in the signal ratio in the repeat runs, not every such curve was filed as active; the % refers to the signal ratio)
Summary of the method: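 Ratiometric FRET readout (405 nm excitation; 460 and 530 nm emission) of a beta-lactamase gene driven by the ER stress response element, after 2 hr substrate loading. HeLa ESRE-bla cells were seeded overnight and treated with compounds for only 5 hr at 37 C.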

[6] = qHTS assay to identify small molecule agonists of the endoplasmic reticulum stress response signaling pathway - cell viability counter screen (AID 1159517; calls by dose curve; also: series mostly up to about 61 µM; nearly all actives have a fitted effect of over 50% in size)
Summary of the method: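 After overnight attachment, ESRE-bla HeLa cells were treated with Tox21 library compounds for 5 hr. CellTiter-Glo luminescence, read 30 min post-addition at room temperature, reported viability.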

[7] = qHTS assay to identify small molecule antagonists of the retinoid-related orphan receptor gamma (ROR-gamma) signaling pathway - cell viability counter screen (AID 1159520); also: nearly all actives have a fitted effect of over 50% in size
Summary of the method: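 Cytotoxicity was read from cellular ATP (CellTiter-Glo luminescence) after 16 hr at 37 C with 1 uM doxycycline induction. The inducer was added 2 hr after compound transfer to Tet-on ROR gamma CHO cells.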

[8] = target: Nuclear receptor ROR-gamma (Homo sapiens) (UniProt P51449); experiment: qHTS assay to identify small molecule antagonists of the retinoid-related orphan receptor gamma (ROR-gamma) signaling pathway (AID 1159521)
Summary of the method: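 RORγ antagonism is scored from reduced reporter luminescence in Tet-on CHO cells. Induction used 1 uM final doxycycline hyclate for 16 h at 37 C, following a 2 h compound exposure.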

[9] = qHTS assay to identify small molecule agonists of the AP-1 signaling pathway (AID 1159526; calls by dose curve)
[10] = target: Retinoic acid receptor RXR-alpha (Homo sapiens) (UniProt P19793); experiment: qHTS assay to identify small molecule agonists of the RXR signaling pathway (AID 1159527; calls by dose curve; also: nearly all actives have a fitted effect of over 35% in size; also: potency is read from the fitted curve at half-maximal effect)
Retinoic acid receptor RXR-alpha (Homo sapiens), sequence (P19793 whole entry, looked up): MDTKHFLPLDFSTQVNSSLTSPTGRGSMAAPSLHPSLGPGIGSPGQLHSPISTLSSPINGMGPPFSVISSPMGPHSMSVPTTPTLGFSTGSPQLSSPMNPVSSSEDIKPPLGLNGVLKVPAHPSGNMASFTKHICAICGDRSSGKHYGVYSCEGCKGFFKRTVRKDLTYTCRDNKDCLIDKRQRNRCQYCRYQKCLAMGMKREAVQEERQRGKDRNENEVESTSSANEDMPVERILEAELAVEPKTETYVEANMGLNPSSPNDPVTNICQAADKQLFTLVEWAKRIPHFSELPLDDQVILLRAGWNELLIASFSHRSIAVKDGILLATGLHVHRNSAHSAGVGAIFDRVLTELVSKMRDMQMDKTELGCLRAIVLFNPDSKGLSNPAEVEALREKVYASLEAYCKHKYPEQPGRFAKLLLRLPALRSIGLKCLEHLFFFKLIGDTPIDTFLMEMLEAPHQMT
Summary of the method: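 qHTS of the Tox21 10K library in GeneBLAzer RXR-alpha HEK 293T cells carrying a beta-lactamase reporter […]; 16 hr treatment, 9-cis retinoic acid as agonist control, FRET read-out.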

[11] = qHTS assay to identify small molecule agonists of the RXR signaling pathway - cell viability counter screen (AID 1159529)
Summary of the method: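 Cell viability is measured by CellTiter-Glo luminescence, 30 min at room temperature, in wells already read for beta-lactamase. Engineered HEK 293T cells (RXR-alpha-UAS-bla) are dosed 16 hr at 37 C. Tetraoctyl ammonium bromide serves as positive control.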

[12] = qHTS assay to identify small molecule antagonists of the retinoid acid receptor (RAR) signaling pathway - cell viability counter screen (AID 1159551); also: nearly all actives have a fitted effect of over 35% in size
Summary of the method: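 Cytotoxicity counter screen: ATP content quantified by CellTiter-Glo luminescence in C3RL4 cells treated 6 hr at 37 C with compound and retinol (1 uM final). Cells plated at 1,000/well and cultured overnight before dosing.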

[13] = qHTS assay to identify small molecule antagonists of the retinoic acid receptor (RAR) signaling pathway (AID 1159552; also: nearly all actives have a fitted effect of over 50% in size)
Summary of the method: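 Quantitative HTS in C3RL4 RARE-luciferase reporter cells. Compounds were added with 1 uM (final) retinol; luminescence was read after 6 hr.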

[14] = qHTS assay to identify small molecule agonists of the retinoic acid receptor (RAR) signaling pathway (AID 1159553); also: potency is read from the fitted curve at half-maximal effect
Summary of the method: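 Luminescence was measured 30 min after luciferase reagent addition at room temperature. Before that, C3RL4 reporter cells (1,000 per well, plated overnight) were treated with compound for 6 hr at 37 C and 5% CO2.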

[15] = qHTS assay to identify small molecule antagonists of the estrogen related receptor (ERR) signaling pathway from Tox21 library - cell viability counter screen (AID 1224834); also: nearly all actives have a fitted effect of over 30% in size
Summary of the method: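 CellTiter-Fluor fluorescence, read after 30 min at 37 C, measures viability of ERR cells. Cells plated at 2,000/well and incubated 6 h before pin-tool compound addition, then exposed 17.5 hours at 37 C.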

[16] = target: Luciferin 4-monooxygenase (Photinus pyralis) (UniProt P08659); experiment: qHTS assay to identify small molecule inhibitors of firefly luciferase (AID 1224835); also: series mostly up to about 120 µM; nearly all actives have a fitted effect of over 25% in size
Luciferin 4-monooxygenase (Photinus pyralis), sequence (P08659 whole entry, looked up): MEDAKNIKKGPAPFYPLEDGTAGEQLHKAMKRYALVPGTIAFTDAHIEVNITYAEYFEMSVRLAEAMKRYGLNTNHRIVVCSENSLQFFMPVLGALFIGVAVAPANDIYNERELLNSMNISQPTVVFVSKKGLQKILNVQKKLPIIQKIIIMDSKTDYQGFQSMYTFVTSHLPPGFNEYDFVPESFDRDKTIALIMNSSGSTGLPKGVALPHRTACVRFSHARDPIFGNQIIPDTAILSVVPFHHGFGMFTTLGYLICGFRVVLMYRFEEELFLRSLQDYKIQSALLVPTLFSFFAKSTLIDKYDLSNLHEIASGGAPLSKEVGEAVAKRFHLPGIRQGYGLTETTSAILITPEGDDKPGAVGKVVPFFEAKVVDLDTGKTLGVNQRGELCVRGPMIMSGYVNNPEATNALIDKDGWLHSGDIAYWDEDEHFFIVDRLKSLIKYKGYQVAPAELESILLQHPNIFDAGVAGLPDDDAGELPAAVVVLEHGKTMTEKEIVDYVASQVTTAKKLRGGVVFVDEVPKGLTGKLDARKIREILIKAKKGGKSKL
Summary of the method: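 Inhibition of purified Photinus luciferase is measured by luminescence. Substrate levels (D-luciferin, ATP) sit at their KM values. Each compound is tested in a concentration series.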

[17] = qHTS assay to identify small molecule agonists of the constitutive androstane receptor (CAR) signaling pathway - cell viability counter screen (AID 1224836); also: series mostly up to about 92 µM; nearly all actives have a fitted effect of over 45% in size
Summary of the method: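 Counter screen multiplexed with the CAR reporter readout: HepG2 cells co-transfected with hCAR and the CYP2B6-2.2kb construct receive a 15-concentration compound series and 0.75 uM PK11195 (final), then CellTiter-Fluor fluorescence is read after 23 h.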

[18] = qHTS assay to identify small molecule antagonists of the constitutive androstane receptor (CAR) signaling pathway - cell viability counter screen (AID 1224837); also: series mostly up to about 92 µM; nearly all actives have a fitted effect of over 45% in size
Summary of the method: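 Cytotoxicity counter-screen: CellTiter-Fluor fluorescence after 23 h compound exposure (15-point qHTS) in double-stable HepG2-CYP2B6-hCAR cells, with 50 nM CITCO added.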

[19] = target: Nuclear receptor subfamily 1 group I member 3 (Homo sapiens) (UniProt Q14994); experiment: qHTS assay to identify small molecule antagonists of the constitutive androstane receptor (CAR) signaling pathway (AID 1224838);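 also: HepG2 cells stably expressing hCAR with CYP2B6 luciferase reporter stimulated by CITCO; nearly all actives have a fitted effect of over 40% in size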
Nuclear receptor subfamily 1 group I member 3 (Homo sapiens), sequence (Q14994 whole entry, looked up): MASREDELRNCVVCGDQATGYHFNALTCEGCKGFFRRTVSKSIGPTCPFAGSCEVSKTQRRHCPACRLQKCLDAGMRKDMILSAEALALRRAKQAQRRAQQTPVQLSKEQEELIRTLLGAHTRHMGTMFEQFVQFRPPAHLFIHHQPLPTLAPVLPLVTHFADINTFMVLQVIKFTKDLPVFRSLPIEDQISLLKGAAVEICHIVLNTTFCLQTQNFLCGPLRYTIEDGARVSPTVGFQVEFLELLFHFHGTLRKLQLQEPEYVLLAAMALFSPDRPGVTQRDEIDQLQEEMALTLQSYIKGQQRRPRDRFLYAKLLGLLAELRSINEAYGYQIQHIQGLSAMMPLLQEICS
Summary of the method: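 Antagonism measured as luciferase signal (ONE-Glo, 30 min, room temperature) in CAR-stimulated cells: HepG2-CYP2B6-hCAR double-stable line exposed 24 hr at 37 C to compound in a 15-point series plus 50 nM CITCO.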

[20] = qHTS assay to identify small molecule agonists of the AP-1 signaling pathway - cell viability counter screen (AID 1159525; calls by dose curve; also: nearly all actives have a fitted effect of over 55% in size)
Summary of the method: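 Intracellular ATP by Cell Titer Glo luminescence (30 min, RT) in the same ME-180 AP-1-bla wells after the 5 h compound exposure at 37 °C. Normalised to tetra n-octyl ammonium bromide and DMSO controls.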

| Structure (SMILES) | outcome [1] | outcome [2] | outcome [3] | outcome [4] | outcome [5] | outcome [6] | outcome [7] | outcome [8] | outcome [9] | Potency [10] | outcome [11] | outcome [12] | outcome [13] | Potency [14] | outcome [15] | Potency [16] | outcome [17] | outcome [18] | Potency [19] | outcome [20] |
| --- | --- | --- | --- | --- | --- | --- | --- | --- | --- | --- | --- | --- | --- | --- | --- | --- | --- | --- | --- | --- |
| CC(=O)Nc1ccc(OC(=O)c2ccccc2OC(C)=O)cc1 | inactive | inactive | inactive | inactive | inactive | inactive | inactive | inactive | inactive | inactive | inactive | inactive | inactive | 23.7 µM (active) | inactive | inactive | inactive | inactive | inactive |  |
| O/N=C/C=N/O | inactive | inactive | inactive | inactive | inactive | inactive | inactive | inactive | inactive | inactive | inactive | inactive | inactive | inactive | inactive | inactive |  | inactive | inactive | inactive |
| N#Cc1cscn1 | inactive | inactive | inactive | inactive | inactive | inactive | inactive | inactive | inactive | inactive | inactive | inactive | inactive | inactive | inactive | inactive | inactive | inactive | inactive |  |
| C=CCOC(=O)CCCCCC | inactive | inactive | inactive | inactive | inactive | inactive | inactive | inactive | inactive | inactive | inactive | inactive | inactive | inactive | inactive | inactive |  | inactive | inactive | inactive |
| C=C(C)C1CC=C(C)C(=O)C1 (centres undefined) |  |  | inactive | inactive | inactive | inactive | inactive | inactive | inactive | inactive | inactive | inactive |  |  | inactive | inactive | inactive | inactive |  | inactive |
| COC(C)(OC)OC | inactive | inactive | inactive | inactive | inactive | inactive | inactive | inactive | inactive | inactive | inactive | inactive | inactive | inactive | inactive | inactive | inactive | inactive | inactive |  |
| CCCCSCCCC | inactive | inactive | inactive | inactive | inactive | inactive | inactive | inactive | inactive | 21.9 µM (active) | inactive | inactive | inactive | inactive | inactive | inactive |  | inactive | inactive | inactive |
